Measurements from PubChem BioAssay AID1781 (National Center for Advancing Translational Sciences (NCATS), 2009).
Records with an inconclusive call do not appear. Calls of active or inactive are those of the source. Calls follow the shape of the dose curve; as a rule, active = well fitted curve in the direction sought with a large enough effect; inconclusive = small, poorly fitted or top-dose-only effect, or effect the other way, or another doubt; inactive = no such curve, though single readings can be large or run the other way.

Biological target: Pyruvate kinase PKLR (Homo sapiens) (UniProt P30613)
Experiment: Confirmation Concentration-Response Assay for Activators of Human Liver Pyruvate Kinase
Details: purified hPK-L, Kinase-Glo ATP luminescence, 1 h; series mostly up to 57.5 µM
Excerpt: Confirmatory assay NIH Chemical Genomics Center [NCGC] Matthew G. Vander Heiden, M.D., Ph.D. [Harvard Medical School, 77 Avenue Louis Pasteur, Boston, MA 02115] NCGC Assay Overview: Human pyruvate kinase liver (hPK-L) enzyme was supplied as a highly purified (>95% pure) preparation from Harvard Medical School and assayed for its ability to generate ATP from ADP using phosphoenolpyruvate (PEP) as a substrate. ATP generation was detected in a coupled reaction by luciferase-mediated luminescence, an ATP-dependent process. Pyruvate kinase substrates, PEP and ADP, were present in the assay at Km and approximately 10-fold below Km respectively. The enzyme was assayed at an intermediate level of activity to screen for both inhibitors and activators.
NCGC Assay Protocol Summary for L-isoform: Three uL of substrate mix (at r.t.) in assay buffer (50 mM Imidazole pH7.2, 50 mM KCl, 7 mM MgCl2, 0.01% Tween 20, 0.05% BSA) was dispensed into white solid bottom 1,536 well microtiter plates so that the final concentrations of substrates in the assay were 0.1 mM ADP and 0.5 mM PEP. 23 nL of compound were delivered by a pin tool and 1 uL of enzyme mix (final concentration of 0.1 nM) in assay buffer (4 degree Celsius) was added. Plates were incubated at room temperature for 1 hour. Two uL of detection mix (Kinase-Glo, Promega; at 4 degree Celsius protected from light) was added and luminescence read by a ViewLux (Perkin Elmer) at 1 second exposure/plate. Data were normalized to the uninhibited (row 31). Additionally, a no enzyme and 5-fold enzyme control was dispensed in row 32, split equally between the two conditions.

Pyruvate kinase PKLR (Homo sapiens), sequence (P30613 whole entry, looked up): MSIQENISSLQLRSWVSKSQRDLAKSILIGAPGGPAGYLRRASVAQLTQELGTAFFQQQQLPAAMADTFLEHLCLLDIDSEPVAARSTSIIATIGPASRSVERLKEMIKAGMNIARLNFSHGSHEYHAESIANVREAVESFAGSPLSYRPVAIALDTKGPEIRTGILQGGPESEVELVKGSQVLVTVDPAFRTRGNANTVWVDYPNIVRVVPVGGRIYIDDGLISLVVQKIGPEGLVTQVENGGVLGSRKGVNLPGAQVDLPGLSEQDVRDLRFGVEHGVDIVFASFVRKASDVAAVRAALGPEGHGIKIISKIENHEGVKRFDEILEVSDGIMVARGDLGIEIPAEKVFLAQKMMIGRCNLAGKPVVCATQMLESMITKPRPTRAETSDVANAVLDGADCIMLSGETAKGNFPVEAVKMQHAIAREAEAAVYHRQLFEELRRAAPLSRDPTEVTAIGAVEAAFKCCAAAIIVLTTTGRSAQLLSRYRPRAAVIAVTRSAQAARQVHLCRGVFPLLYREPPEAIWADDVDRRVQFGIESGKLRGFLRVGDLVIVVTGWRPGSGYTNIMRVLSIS

outcome, inactive:
Cc1cc2c(s1)c1cnn(Cc3cccc(F)c3)c(=O)c1n2C
CC(=O)Nc1cc2c(s1)c1cnn(Cc3ccccc3F)c(=O)c1n2C
CC(=O)c1cc2c(s1)c1cnn(Cc3ccccc3F)c(=O)c1n2C
CCCCCn1ncc2c3sc(C)cc3n(C)c2c1=O
CC(C)c1cc2c(s1)c1cnn(Cc3ccccc3F)c(=O)c1n2C
Cc1cc2c(s1)c1cnn(Cc3c(F)c(F)cc(F)c3F)c(=O)c1n2C
Cc1cc2c(s1)c1cnn(Cc3ccc(Cl)cc3)c(=O)c1n2C
CCc1cc2c(s1)c1cnn(Cc3ccccc3F)c(=O)c1n2C
Cc1cc2c(s1)c1cnn(Cc3ccccc3F)c(=O)c1n2C(C)C
O=S(=O)(NC1CCN(S(=O)(=O)c2ccc3c(c2)OCCO3)CC1)c1c(F)cccc1F
Cc1cc2c(s1)c1cnn(Cc3ccc(S(C)(=O)=O)cc3)c(=O)c1n2C
CSc1cc2c(s1)c1cnn(Cc3ccccc3F)c(=O)c1n2C
O=S(=O)(c1ccc2ccccc2c1)N1CCN(S(=O)(=O)c2c(F)cccc2F)CC1
CN1CCOc2ccc(S(=O)(=O)N3CCN(S(=O)(=O)c4c(F)cccc4F)CC3)cc21
Cc1cc2c(s1)c1cnn(Cc3ccc(C(C)C)cc3)c(=O)c1n2C
O=S(=O)(c1ccc2c(c1)OCCO2)N1CCN(S(=O)(=O)c2ccc3c(c2)OCCO3)CC1
Cn1c2cc(CO)sc2c2cnn(Cc3ccccc3F)c(=O)c21
CCn1c2cc(C)sc2c2cnn(Cc3ccccc3F)c(=O)c21
O=S(=O)(c1cccc(C(F)(F)F)c1)N1CCN(S(=O)(=O)c2ccc3c(c2)OCCO3)CC1
Cn1c2cc(B(O)O)sc2c2cnn(Cc3ccccc3F)c(=O)c21
COc1ccc(Cn2ncc3c4sc(C)cc4n(C)c3c2=O)cc1F
CC1(C)CCc2cc(S(=O)(=O)N3CCN(S(=O)(=O)c4c(F)cccc4F)CC3)ccc2O1
O=S(=O)(c1ccc2c(c1)OCCO2)N1CCN(S(=O)(=O)c2cccc[n+]2[O-])CC1
Cc1cc2[nH]c3c(=O)n(Cc4ccccc4F)ncc3c2s1
Cc1cc2c(s1)c1cnn(Cc3cc(C(F)(F)F)cc(Cl)c3F)c(=O)c1n2C
Cc1ccc(Cn2ncc3c4sc(C)cc4n(C)c3c2=O)c(C)c1
Cn1c2cc(S(C)=O)sc2c2cnn(Cc3ccccc3F)c(=O)c21 (stereo not given)
Cc1cc2c(s1)c1cnn(-c3ccccc3)c(=O)c1n2C
Cc1cc2c(s1)c1c(C)nn(Cc3ccccc3F)c(=O)c1n2C
Cc1cc2c(s1)c1cnn(Cc3cccc(Cn4ncc5c6sc(C)cc6n(C)c5c4=O)c3F)c(=O)c1n2C
Cc1cc2c(s1)c1cnn(Cc3ccc(F)cc3)c(=O)c1n2C
O=S(=O)(c1c(F)cccc1F)N1CCN(S(=O)(=O)c2c(F)cccc2F)CC1
O=C(c1c(F)cccc1F)N1CCN(S(=O)(=O)c2ccc3c(c2)OCCO3)CC1
Cn1ccc2cc(S(=O)(=O)N3CCN(S(=O)(=O)c4c(F)cccc4F)CC3)ccc21
COc1ccc(S(=O)(=O)N2CCN(S(=O)(=O)c3ccc(OC)cc3)CC2)cc1
Cc1cc2c(s1)c1cnn(Cc3ccccc3)c(=O)c1n2C
Cc1cc2c(s1)c1cnn(Cc3cccc(F)c3F)c(=O)c1n2C
O=C(c1ccc2c(c1)OCCO2)N1CCN(S(=O)(=O)c2c(F)cccc2F)CC1
Cc1cc2c(s1)c1cnn(Cc3c(F)cccc3Cl)c(=O)c1n2C
C[C@@H]1CN(S(=O)(=O)c2ccc3c(c2)OCCO3)CCN1S(=O)(=O)c1c(F)cccc1F
